Reference: the supplement of paper PMC11732987, “Enantioselective OTUD7B fragment discovery through chemoproteomics screening and high-throughput optimisation” (Communications Chemistry, 2025)

Assays:
Assay in all cases: log2 ratio of Biotin-Ahx-Ub-VS probe labelling (fragment/DMSO); higher = less target engagement (more negative = stronger competition), active = hit call of the paper (q ≤ 0.05, log2 ratio ≤ -1)
Details in all cases: compound concentration: 200 uM; treatment time: 3 h
USP34 = USP34 (UniProt Q70CQ2)
Outline: (§1)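 HEK293T lysate (495 µg per sample, in Tris/CHAPS/IGEPAL buffer with protease inhibitors) was treated in triplicate with fragment at 200 µM or with DMSO for 3 h. It was then treated with Biotin-Ahx-Ub-VS (0.5 µM final) for 1 h. Labelled DUBs were NeutrAvidin-enriched, digested with LysC and trypsin, and run by diaPASEF LC-MS/MS. Spectronaut label-free quantities were global-median-normalised. Values are average log2 ratios fragment/DMSO by unpaired t-test, using proteins with ≥2 unique peptides.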

USP36 = molecular target: T1, USP36 (UniProt Q9P275)
T1 sequence (whole entry): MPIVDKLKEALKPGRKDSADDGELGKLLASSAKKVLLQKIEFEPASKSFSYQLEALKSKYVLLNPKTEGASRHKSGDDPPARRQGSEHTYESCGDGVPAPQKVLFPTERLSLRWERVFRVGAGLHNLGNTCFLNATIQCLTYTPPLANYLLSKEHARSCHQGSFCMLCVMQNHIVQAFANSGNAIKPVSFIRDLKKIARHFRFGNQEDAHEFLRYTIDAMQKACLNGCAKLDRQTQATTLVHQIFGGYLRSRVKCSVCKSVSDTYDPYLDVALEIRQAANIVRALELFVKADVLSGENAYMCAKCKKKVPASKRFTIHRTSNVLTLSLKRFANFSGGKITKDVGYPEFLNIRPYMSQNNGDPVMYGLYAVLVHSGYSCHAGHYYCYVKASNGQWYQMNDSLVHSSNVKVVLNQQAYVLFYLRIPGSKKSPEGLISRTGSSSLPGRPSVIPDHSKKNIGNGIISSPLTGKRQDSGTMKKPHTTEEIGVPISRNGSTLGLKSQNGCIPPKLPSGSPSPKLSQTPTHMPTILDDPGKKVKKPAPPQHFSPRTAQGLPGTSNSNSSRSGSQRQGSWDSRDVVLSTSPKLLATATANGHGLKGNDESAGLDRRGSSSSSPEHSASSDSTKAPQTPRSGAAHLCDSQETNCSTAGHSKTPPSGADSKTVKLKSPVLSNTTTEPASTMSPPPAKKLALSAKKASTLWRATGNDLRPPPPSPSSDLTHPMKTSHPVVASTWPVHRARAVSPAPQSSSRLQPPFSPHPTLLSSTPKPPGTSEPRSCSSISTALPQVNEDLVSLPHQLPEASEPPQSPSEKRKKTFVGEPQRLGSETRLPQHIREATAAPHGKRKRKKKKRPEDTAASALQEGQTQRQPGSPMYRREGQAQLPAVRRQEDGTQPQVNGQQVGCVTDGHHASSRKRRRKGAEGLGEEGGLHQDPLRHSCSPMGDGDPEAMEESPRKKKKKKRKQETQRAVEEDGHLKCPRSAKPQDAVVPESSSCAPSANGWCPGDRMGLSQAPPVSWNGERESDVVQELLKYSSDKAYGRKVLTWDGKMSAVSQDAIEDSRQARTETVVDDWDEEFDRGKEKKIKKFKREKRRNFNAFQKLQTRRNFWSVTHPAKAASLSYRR
Outline: as §1

USP38 = molecular target: T2, USP38 (UniProt Q8NB14)
T2 sequence (whole entry): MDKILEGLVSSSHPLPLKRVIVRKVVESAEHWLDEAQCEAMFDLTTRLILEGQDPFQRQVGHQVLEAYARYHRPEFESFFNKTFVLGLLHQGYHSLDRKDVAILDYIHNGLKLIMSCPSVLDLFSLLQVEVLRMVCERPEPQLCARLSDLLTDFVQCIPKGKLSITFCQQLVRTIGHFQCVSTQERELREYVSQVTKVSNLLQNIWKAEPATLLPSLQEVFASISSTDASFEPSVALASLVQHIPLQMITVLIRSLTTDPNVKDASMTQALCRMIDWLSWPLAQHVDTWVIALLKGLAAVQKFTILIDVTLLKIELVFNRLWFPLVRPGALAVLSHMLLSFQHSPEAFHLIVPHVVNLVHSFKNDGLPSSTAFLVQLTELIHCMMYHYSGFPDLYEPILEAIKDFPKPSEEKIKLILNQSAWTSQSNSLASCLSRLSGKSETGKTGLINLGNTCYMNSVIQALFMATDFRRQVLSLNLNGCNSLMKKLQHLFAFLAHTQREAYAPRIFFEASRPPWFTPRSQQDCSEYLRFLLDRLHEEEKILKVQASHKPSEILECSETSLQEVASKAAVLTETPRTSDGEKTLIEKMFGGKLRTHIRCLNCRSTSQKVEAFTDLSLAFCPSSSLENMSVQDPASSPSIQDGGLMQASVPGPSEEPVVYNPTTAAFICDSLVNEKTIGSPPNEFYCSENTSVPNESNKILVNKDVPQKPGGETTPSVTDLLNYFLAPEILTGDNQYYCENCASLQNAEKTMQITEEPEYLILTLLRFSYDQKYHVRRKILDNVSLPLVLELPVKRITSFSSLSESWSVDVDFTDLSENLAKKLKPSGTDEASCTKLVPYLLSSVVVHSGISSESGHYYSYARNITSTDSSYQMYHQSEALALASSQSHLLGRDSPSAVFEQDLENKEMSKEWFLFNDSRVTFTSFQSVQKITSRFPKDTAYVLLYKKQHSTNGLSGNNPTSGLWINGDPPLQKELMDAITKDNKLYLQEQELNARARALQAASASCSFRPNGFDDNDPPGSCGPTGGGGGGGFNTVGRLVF
Outline: as §1

USP39 = molecular target: T3, USP39 (UniProt Q53GS9)
T3 sequence (whole entry): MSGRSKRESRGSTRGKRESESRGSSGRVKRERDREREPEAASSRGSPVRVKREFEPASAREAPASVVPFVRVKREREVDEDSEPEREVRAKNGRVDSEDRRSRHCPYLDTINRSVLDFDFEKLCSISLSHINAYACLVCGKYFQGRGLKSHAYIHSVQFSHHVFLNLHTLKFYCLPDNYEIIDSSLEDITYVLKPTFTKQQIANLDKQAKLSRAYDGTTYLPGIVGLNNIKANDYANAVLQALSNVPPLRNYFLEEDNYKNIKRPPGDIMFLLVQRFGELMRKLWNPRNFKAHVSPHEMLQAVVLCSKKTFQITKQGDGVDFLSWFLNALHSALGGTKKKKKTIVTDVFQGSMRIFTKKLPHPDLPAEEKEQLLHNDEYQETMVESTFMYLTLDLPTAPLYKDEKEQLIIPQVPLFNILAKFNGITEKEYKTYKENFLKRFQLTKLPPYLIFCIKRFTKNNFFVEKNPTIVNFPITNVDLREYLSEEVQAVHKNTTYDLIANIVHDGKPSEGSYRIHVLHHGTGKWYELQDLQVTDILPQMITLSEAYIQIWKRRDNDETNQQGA
Outline: as §1

USP4 = molecular target: T4, USP4 (UniProt Q13107)
T4 sequence (whole entry): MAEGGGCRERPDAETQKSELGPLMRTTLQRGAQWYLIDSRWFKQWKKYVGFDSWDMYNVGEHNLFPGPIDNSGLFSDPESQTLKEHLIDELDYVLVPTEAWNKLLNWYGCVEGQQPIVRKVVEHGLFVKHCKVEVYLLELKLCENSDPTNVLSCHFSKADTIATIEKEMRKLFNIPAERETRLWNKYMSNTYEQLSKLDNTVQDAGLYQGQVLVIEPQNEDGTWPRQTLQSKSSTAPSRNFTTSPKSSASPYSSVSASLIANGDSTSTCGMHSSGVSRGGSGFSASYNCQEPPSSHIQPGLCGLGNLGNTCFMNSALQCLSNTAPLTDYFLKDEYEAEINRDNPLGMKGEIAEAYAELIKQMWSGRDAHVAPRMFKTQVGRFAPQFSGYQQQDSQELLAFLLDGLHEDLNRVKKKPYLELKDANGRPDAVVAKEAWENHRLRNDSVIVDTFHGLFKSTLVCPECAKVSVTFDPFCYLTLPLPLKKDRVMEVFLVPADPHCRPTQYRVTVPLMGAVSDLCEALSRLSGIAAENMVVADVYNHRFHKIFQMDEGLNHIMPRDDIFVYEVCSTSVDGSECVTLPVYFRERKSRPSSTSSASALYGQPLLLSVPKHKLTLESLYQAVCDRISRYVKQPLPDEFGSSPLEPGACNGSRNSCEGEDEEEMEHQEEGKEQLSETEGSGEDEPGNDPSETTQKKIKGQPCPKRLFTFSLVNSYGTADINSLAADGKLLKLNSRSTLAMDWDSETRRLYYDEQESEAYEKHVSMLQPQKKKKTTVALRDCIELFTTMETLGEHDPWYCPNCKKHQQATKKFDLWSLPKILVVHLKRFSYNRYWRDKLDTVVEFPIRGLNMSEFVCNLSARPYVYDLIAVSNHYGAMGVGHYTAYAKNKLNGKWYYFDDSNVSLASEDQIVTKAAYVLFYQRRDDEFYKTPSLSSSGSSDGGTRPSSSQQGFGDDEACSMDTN
Outline: as §1

Measured: log2 ratio of Biotin-Ahx-Ub-VS probe labelling

Sequence of USP34 (Q70CQ2 whole entry, the tested form may be a part): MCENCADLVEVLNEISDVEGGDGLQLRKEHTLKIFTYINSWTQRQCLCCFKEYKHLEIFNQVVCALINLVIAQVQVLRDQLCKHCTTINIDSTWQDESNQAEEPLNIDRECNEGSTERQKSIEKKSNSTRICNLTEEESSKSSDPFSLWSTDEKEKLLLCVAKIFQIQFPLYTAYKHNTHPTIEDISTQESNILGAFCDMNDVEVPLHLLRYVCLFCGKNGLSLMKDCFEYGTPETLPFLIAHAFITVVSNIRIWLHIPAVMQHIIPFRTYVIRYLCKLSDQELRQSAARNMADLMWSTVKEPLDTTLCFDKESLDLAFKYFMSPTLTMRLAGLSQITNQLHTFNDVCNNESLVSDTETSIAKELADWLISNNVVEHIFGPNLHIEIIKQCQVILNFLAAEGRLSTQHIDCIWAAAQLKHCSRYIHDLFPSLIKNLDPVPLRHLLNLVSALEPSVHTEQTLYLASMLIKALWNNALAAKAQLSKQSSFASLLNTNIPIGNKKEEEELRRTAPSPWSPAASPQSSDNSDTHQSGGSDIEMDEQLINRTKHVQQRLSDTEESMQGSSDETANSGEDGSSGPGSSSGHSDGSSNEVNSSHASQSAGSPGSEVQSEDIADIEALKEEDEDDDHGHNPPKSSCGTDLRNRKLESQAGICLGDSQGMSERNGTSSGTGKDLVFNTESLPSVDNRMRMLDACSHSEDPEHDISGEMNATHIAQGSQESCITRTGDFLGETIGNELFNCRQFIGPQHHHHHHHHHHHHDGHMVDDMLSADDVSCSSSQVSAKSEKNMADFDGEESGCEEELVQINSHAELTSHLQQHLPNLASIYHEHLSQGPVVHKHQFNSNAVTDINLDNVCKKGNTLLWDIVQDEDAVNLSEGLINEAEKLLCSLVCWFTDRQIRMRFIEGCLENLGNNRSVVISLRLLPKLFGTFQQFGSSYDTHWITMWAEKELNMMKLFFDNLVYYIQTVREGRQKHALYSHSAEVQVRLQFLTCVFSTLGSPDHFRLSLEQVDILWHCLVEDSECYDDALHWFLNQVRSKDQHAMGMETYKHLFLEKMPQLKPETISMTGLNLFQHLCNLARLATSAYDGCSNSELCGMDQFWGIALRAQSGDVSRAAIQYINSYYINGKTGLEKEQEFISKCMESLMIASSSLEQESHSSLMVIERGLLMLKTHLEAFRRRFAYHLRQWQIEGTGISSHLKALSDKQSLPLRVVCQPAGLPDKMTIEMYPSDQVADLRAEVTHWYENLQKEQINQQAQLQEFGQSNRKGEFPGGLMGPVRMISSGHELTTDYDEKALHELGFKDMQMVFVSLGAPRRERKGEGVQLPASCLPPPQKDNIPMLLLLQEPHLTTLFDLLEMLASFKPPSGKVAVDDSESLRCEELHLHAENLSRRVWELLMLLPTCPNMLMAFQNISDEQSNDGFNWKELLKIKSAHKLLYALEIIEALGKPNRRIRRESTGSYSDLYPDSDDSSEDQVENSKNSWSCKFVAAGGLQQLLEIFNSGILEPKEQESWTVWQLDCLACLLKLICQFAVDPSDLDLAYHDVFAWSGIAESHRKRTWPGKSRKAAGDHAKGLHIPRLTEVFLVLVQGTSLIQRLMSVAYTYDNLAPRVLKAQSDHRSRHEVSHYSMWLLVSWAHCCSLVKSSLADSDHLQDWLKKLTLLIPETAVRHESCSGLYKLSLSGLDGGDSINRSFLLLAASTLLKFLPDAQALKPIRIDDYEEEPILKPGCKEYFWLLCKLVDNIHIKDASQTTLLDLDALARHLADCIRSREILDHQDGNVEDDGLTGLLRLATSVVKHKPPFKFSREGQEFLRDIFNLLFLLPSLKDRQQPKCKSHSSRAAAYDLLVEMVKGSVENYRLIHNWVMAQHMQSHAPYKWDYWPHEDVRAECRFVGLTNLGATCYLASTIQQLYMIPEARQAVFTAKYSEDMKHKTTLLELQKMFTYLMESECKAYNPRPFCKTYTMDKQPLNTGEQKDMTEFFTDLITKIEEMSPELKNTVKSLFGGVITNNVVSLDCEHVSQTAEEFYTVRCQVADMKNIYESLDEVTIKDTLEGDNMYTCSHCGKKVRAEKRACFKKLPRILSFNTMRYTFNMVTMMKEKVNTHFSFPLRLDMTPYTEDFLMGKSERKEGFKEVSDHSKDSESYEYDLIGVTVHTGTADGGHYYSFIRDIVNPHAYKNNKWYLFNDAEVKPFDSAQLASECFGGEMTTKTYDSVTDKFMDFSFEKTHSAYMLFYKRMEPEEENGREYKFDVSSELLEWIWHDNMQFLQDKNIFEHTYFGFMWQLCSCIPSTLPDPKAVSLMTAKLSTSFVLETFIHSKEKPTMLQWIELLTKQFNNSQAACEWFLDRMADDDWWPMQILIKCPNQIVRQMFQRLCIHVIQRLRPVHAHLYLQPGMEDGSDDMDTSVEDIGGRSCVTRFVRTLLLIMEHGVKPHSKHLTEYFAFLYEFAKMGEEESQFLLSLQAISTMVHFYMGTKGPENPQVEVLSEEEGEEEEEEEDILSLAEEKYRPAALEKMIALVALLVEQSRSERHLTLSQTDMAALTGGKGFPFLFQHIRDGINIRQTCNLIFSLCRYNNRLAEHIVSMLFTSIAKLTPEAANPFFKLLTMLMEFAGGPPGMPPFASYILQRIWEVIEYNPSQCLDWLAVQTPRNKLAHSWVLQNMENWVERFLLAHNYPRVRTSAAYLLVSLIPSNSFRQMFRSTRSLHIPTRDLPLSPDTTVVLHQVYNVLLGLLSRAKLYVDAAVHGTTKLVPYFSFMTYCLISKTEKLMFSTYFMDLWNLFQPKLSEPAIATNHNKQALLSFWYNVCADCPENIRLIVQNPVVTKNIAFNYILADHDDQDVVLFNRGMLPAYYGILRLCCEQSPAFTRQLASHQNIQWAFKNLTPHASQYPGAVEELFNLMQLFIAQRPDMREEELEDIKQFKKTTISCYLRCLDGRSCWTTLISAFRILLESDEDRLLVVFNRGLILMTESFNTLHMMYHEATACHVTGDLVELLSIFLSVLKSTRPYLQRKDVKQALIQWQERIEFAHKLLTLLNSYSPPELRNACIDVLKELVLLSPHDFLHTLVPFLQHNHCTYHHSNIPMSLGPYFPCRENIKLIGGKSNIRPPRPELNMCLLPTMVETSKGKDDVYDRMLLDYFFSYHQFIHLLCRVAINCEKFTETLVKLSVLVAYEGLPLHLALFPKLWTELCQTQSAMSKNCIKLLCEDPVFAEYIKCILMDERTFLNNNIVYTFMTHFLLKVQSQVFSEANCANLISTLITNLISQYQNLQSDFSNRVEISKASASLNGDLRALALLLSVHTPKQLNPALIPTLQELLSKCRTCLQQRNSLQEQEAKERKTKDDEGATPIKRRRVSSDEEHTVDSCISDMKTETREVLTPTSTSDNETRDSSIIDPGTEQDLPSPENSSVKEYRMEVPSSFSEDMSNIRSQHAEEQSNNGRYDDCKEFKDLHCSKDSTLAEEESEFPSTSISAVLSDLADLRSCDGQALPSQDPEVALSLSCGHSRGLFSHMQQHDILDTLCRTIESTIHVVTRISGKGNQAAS

CN(CCC(O)c1ccc(Br)cc1)C(=O)CCl (stereo not given)
inactive: USP34 -0.261 | USP36 -0.0809 | USP38 -0.17 | USP39 -0.00535 | USP4 -0.206
